Reference: the supplement of paper PMC6555819

Key:
Assay in all cases: PBM binding z-score (relative to random genomic background probes); higher = stronger binding; sequences stand for … in GC…GCGATTGACAGCGTAGAATGAAGG
[1] = system: FXR:RXRa (NR concentration 270 nM, RXRa partner concentration 90 nM)
Procedure, shortened: (§1)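 The probes on custom Agilent 4×180K protein-binding microarrays were double-stranded, with 34-nt variable regions bearing direct-repeat seeds, single-nucleotide variants, half-site ablations and random human genomic background sequences. Incubation lasted 1 h with ligand-free nuclear receptor dimers in PBS pH 7.4, 2% milk, 0.02% Triton X-100, 1 mM DTT, 0.2 mg/mL BSA and 0.4 mg/ml salmon testes DNA. Antibodies against each partner (one per run) detected bound dimers, and fluorescence scans were regression-normalized. Binding z-scores take the random background probes as reference.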

[2] = system: LXRa:RXRa (NR concentration 270 nM, RXRa partner concentration 90 nM)
Procedure, shortened: as §1

[3] = system: LXRa homodimer (NR concentration 270 nM)
Procedure, shortened: as §1

[4] = system: LXRb:RXRa (NR concentration 270 nM, RXRa partner concentration 90 nM)
Procedure, shortened: as §1

[5] = system: LXRb homodimer (NR concentration 270 nM)
Procedure, shortened: as §1

[6] = system: PPARa:RXRa (NR concentration 270 nM, RXRa partner concentration 90 nM)
Procedure, shortened: as §1

[7] = system: PPARg:RXRa (NR concentration 180 nM, RXRa partner concentration 90 nM)
Procedure, shortened: as §1

[8] = system: PPARg:RXRa 270nM:90nM, anti-RXR (NR concentration 270 nM, RXRa partner concentration 90 nM)
Procedure, shortened: as §1

[9] = system: PPARg:RXRa 30nM:10nM, anti-RXR (NR concentration 30 nM, RXRa partner concentration 10 nM)
Procedure, shortened: as §1

[10] = system: PPARg:RXRa 90nM:30nM, anti-RXR (NR concentration 90 nM, RXRa partner concentration 30 nM)
Procedure, shortened: as §1

[11] = system: PPARg:RXRa DBDmut IVT, anti-RXR (DBD mutation: RXRa K156A/R161A, NR concentration 270 nM, RXRa partner concentration 90 nM)
Procedure, shortened: as §1

[12] = system: PPARg:RXRa IVT, anti-PPARg (NR concentration 270 nM, RXRa partner concentration 90 nM)
Procedure, shortened: as §1

[13] = system: PPARg DBDmut:RXRa IVT, anti-PPARg (DBD mutation: PPARg1 K132A/R137A, NR concentration 270 nM, RXRa partner concentration 90 nM)
Procedure, shortened: as §1

[14] = system: PPARg DBDmut IVT, anti-PPARg (DBD mutation: PPARg1 K132A/R137A, NR concentration 270 nM)
Procedure, shortened: as §1

[15] = system: PPARg homodimer (NR concentration 180 nM)
Procedure, shortened: as §1

[16] = system: PXR:RXRa (NR concentration 270 nM, RXRa partner concentration 90 nM)
Procedure, shortened: as §1

[17] = system: PXR homodimer (NR concentration 270 nM)
Procedure, shortened: as §1

[18] = system: RARa:RXR (NR concentration 270 nM, RXRa partner concentration 90 nM)
Procedure, shortened: as §1

[19] = system: RARa homodimer (NR concentration 270 nM)
Procedure, shortened: as §1

[20] = system: RARb:RXRa (NR concentration 270 nM, RXRa partner concentration 90 nM)
Procedure, shortened: as §1

Sequence	PBM binding z-score [1]	PBM binding z-score [2]	PBM binding z-score [3]	PBM binding z-score [4]	PBM binding z-score [5]	PBM binding z-score [6]	PBM binding z-score [7]	PBM binding z-score [8]	PBM binding z-score [9]	PBM binding z-score [10]	PBM binding z-score [11]	PBM binding z-score [12]	PBM binding z-score [13]	PBM binding z-score [14]	PBM binding z-score [15]	PBM binding z-score [16]	PBM binding z-score [17]	PBM binding z-score [18]	PBM binding z-score [19]	PBM binding z-score [20]
ATCGCTAGGTAACCAAGTTCAGTGAATGCCGAAC	-0.315	0.156	-0.0176	-0.126	-0.754	0.318	-0.0825	-0.186	-0.453	-0.0897	-0.05	0.465	-0.411	-0.436	-0.86	1.57	1.12	0.267	-0.716	0.753
TCTTGTAGATCACCAGGTTAAGAAAGCTGGCCAA	0.657	0.602	-0.148	0.696	0.00375	1.47	0.304	2.21	3.04	2.67	2.51	1.98	-0.0157	0.181	0.18	0.513	-0.16	0.889	0.399	0.639
TCGAGTAGGTTAGCGGCATTCAGAATGGCGTCGA	-0.731	-0.487	-0.848	-0.653	-1.3	0.0919	-0.173	0.409	0.448	0.475	1.81	0.944	-1.28	-0.893	-1.05	-0.724	-0.924	-0.504	-1.29	0.21
TGGAGTAGGTTAGTCGGGGCATTCAGCCAACATA	0.43	0.268	0.358	1.05	1.05	1.31	0.778	1.32	0.564	1.22	3.42	3.51	-0.389	-0.234	1.08	0.401	0.996	0.374	0.676	1.03
GCTAGTTGGTCAGTAAAAGGCCACACACCGGTCG	-0.0469	-0.0882	-0.17	-0.23	-0.629	0.0643	0.521	0.122	-0.368	0.378	-0.0753	0.216	-0.775	-1.15	0.58	-0.0291	-0.108	0.345	-0.305	1.42
CCTAGTTGGTCAGGAGGTCACACACCGGATATGA	3.73	3.67	2.08	3.3	0.83	4.11	3.41	3.95	1.75	3.27	1.79	3.68	0.499	0.258	3.9	4.41	1.41	4.76	2.91	3.82
TCATCTAGGTAAATGCTAGGTGAAAGTCCGATCT	0.554	0.411	0.0508	0.263	-0.0728	1.17	0.51	2.29	3.44	2.92	3.81	3.11	1.09	0.995	0.213	0.375	-0.263	0.578	-0.0135	0.219
CTACCACGGTGAACAAGGTCGTTGATTACTATTC	0.517	0.708	0.301	1.4	-0.058	1.28	0.357	0.508	-0.252	0.141	0.771	0.788	-0.025	-0.267	0.744	1.44	1.01	1.15	0.251	0.76
ATACCAAGGTGATCGTGAGGTCTTTGATACTAAC	0.467	0.136	0.00658	0.0706	-0.603	0.646	0.322	0.105	-0.238	-0.296	0.237	1.08	0.449	0.702	0.551	0.655	-0.114	0.833	0.255	0.705
TCGAGTAGGTTAGTCGGGGCATTCAGCCAACATA	-0.132	-0.201	-0.628	0.294	-0.855	0.44	-0.224	0.553	0.435	0.377	2.04	1.69	-0.526	-0.18	-0.242	-0.0448	-0.488	0.00411	-0.698	0.351
GCGACTGGGGCATCATCAGGTTACCATAACTTAA	0.261	0.0527	0.169	1.57	-0.509	1.46	1.1	0.894	-0.0999	0.381	4.15	3.3	-0.137	-0.42	0.121	0.266	-0.0234	1.05	-0.63	0.767
AGTCAAAGTGCAGGACGAGGTAACGTAAAGCACG	-0.105	-0.155	-0.419	-0.641	-0.89	0.169	1.06	1.03	0.301	0.389	-0.506	0.274	-0.356	-0.388	-0.0962	-0.156	-0.256	0.784	-0.657	1.15
AGTCAAAGTTCACTGGGTAACGTAAGATTCAGCT	5.3	5.02	3.18	2.98	0.65	4.78	7.5	6.72	3.78	6.4	2.75	4.82	1.38	0.335	2.63	4.4	3.47	3.63	1.43	4.81
TCTTGTAGATCAAGAGGAGGTTAAGAAAGATCGA	0.338	0.95	-0.0702	0.725	-0.517	1.22	-0.0325	1.24	2.38	1.6	1.29	0.615	0.0065	0.335	0.153	0.769	-0.0434	1.09	0.139	0.364
